DSG3 Ab inh: blocks pemphigus antibody binding to human desmoglein-3; P32926; DSG3-coupled beads, scFv-anti-DSG3-GFP binding, flow cytometry; hits give low values; binding (percent of control), % at 10 µM; 0.48% of 310,000 active; AID 588358;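 active = binding more than 3 SD below its plate's average and above zero; inconclusive = below that plate limit but binding exactly zero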;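 also: hits lower antibody fragment binding to DSG3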
GASC-1 inh: human JMJD2C demethylase inhibition. AID 2099. Q9H3R0. inhibition, % at 2.35 µM. 0.069% of 330,000 active. GST-JMJD2C(1-420) H3K9me3 demethylation, DELFIA europium;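 active = more than half of a compound's replicate wells show inhibition beyond 50%, single wells judged on their own value; inconclusive = some, but no more than half, of replicates pass 50% inhibition; inactive = no replicate passes 50% inhibition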;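 also: signal counts dimethyl H3K9 product captured on neutravidin plate; 0% = median of DMSO wells and 100% = 0.3 times that DMSO median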
PREPL inh: inhibitors of human prolyl oligopeptidase-like enzyme PREPL; Q4J6C6; recombinant PREPL, fluorescence polarization activity-based probe; inhibition, % at 5.96 µM; 0.68% of 320,000 active; AID 2751; in the data active = inhibition above about 43%;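 also: 0% = enzyme with DMSO and 100% = wells lacking enzyme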
VLA-4 inh: inhibition in a human VLA-4 binding assay; 0.2% of 330,000 active; P13612; inhibition, % (about 7 µM as worked out from the volumes in the protocol); VLA-4 expressing cells, ligand binding flow cytometry; in the data active = inhibition above about 50%
GRK2 inh: blocks RNA aptamer binding to human GRK2; 0.59% of 330,000 active; inhibition of aptamer binding, % at 10 µM; bead flow cytometry, FAM-aptamer displacement from GRK2;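 active = inhibition of aptamer binding above 40%, roughly 3 SD of noise, on plates passing a quality check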;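 also: median bead fluorescence of bound FAM aptamer so fluorescent compounds give negative values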
VLA-4 mod pick: confirmation of allosteric modulators of human VLA-4 integrin; inhibition, % at 6.7 µM; shares compounds with VLA-4 inh; 2% of 1,300 active; U937 cells, HUTS-21 LIBS mAb binding, flow cytometry; LDV ligand present at threefold Kd; in the data active = inhibition above about 40%;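 also: 0% = ligand without compound and 100% = no ligand background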
* marks the source's active call; other numbers are inactive results; i = inactive; ? = inconclusive; nt = no result shown. A selection: hits, their analogues and other compounds. The true share with any hit is near 1.6%.

SMILES | DSG3 Ab inh | GASC-1 inh | PREPL inh | VLA-4 inh | GRK2 inh | VLA-4 mod pick
CCCCOC(=O)Nc1cc(C)c(Cl)cc1OC | 107 | -1 | -1 | -35 | 1 | nt
Cc1cccc(C(=O)O/N=C(/c2ccccc2)c2ccncc2)c1 | 109 | -25 | -6 | -2 | 1 | nt
Nc1ccc(-c2nc3ccc(N)cc3[nH]2)cc1 | 90 | 0 | 21 | 29 | 0 | nt
COCCSc1ccccc1C(=O)N1CCc2ccccc2C1 | 103 | nt | -12 | 52* | 3 | 2
Cc1c(S(=O)(=O)N2CCC(C)CC2)c(=O)n(C)c(=O)n1C | 116 | -9 | -14 | 50* | 14 | 3
CCNC(=O)c1cccc(NC(=O)CN2C(=O)NC3(CCCCC3)C2=O)c1 | 107 | nt | nt | nt | nt | nt
Cc1ccc(NCc2ccc(C)s2)cc1 | nt | -4 | -6 | 2 | 0 | nt
O=C(CSc1nnc(Nc2ccccc2)s1)NN1C(=O)NC2(CCCCC2)C1=O | 123 | 20 | 2 | 49 | 2 | -8
COCCN1CC(=O)N2C(c3cccc(C)c3)c3[nH]c4ccccc4c3C[C@H]2C1=O (stereo partly drawn) | 99 | -25 | 5 | 41 | 2 | -3
COc1ccc(NC(=O)CCn2cccc2)c(OC)c1 | 99 | -16 | 0 | 58* | 0 | 2
CSc1ncccc1C(=O)OCC(=O)Nc1ccc(S(=O)(=O)N2CCCC2)cc1 | 112 | 3 | 0 | 43 | 0 | 7
CCOc1ccc(CNC(=O)c2ccc3nc(N4CCOCC4)sc3c2)cc1 | 103 | -22 | 10 | 6 | 0 | 2
COc1cc(C(CCN2CCCC(C)C2)c2c(OC)cc(OC)c3c2OC(=O)CC3c2ccc(N(C)C)cc2)cc(OC)c1OC (stereo not drawn) | 101 | -9 | 28 | 11 | 0 | nt
COc1cc2c(cc1NC(=O)Nc1cccc(C)c1)oc1ccccc12 | 93 | -9 | 6 | 12 | 1 | nt
COc1cc(N=Nc2ccc(Br)cc2)cc(C=O)c1O | 98 | nt | nt | nt | nt | nt
CCOC(=O)C1(Cc2ccc(Cl)cc2)CCN(Cc2nccn2CC)CC1 | 93 | 2 | -31 | 5 | 1 | nt
CC(C)NC(=O)CSc1nc(N)c(NC(=O)c2ccccc2F)c(=O)[nH]1 | 107 | 0 | 0 | 3 | 13 | nt
COc1ccccc1N1CCN(CCCNc2cc(=O)n(C)c(=O)n2C)CC1 | 105 | -12 | -7 | 55* | 2 | 10
CC(C)C(NC(=O)c1ccccc1)c1nnc(SCC(=O)Nc2nccs2)n1C (stereo not drawn) | 111 | -22 | 3 | 58* | 4 | 3
O=C(N/N=C/c1ccc(F)cc1)c1c(O)c2ccccc2[nH]c1=O | 99 | -1 | 7 | nt | 0 | nt
CCCC(C(=O)NC1CCCC1)N(C(=O)Cn1nnc(-c2ccc(C)o2)n1)c1ccccc1F (stereo not drawn) | nt | -1 | nt | nt | nt | nt
O=C(O)C1CCC(Cn2c(SCc3cc(=O)n4cc(Cl)ccc4n3)nc3ccsc3c2=O)CC1 (stereo not drawn) | 99 | -1 | -2 | 10 | 1 | nt
Cn1c(N)nc2ccccc2c1=O | 104 | -9 | -8 | 13 | 0 | nt
O=C(Nc1ccc(F)cc1)Nc1cccnc1 | 104 | 3 | nt | -6 | 1 | -3
COCCN(CC(=O)NC1CCCCC1)C(=O)/C=C/C(=O)c1ccc(OC)cc1O | 96 | 3 | nt | nt | nt | nt
SMILES | DSG3 Ab inh | GASC-1 inh | PREPL inh | VLA-4 inh | GRK2 inh | VLA-4 mod pick
CCc1ccc(NC(=O)Cn2cnc([N+](=O)[O-])c2)cc1 | 98 | 6 | 3 | 54* | 2 | 7
CCCn1c(=NC(=O)CCS(=O)(=O)c2ccccc2)sc2cc(S(N)(=O)=O)ccc21 | 103 | -14 | 2 | -4 | 6 | nt
Cc1nn(-c2nc3ccccc3n2Cc2ccccc2)c2c1C(=O)CC(C)(C)C2 | nt | nt | -1 | -11 | 0 | nt
O=C(c1cc(-c2ccncc2)nc2ccccc12)N1CCN(c2ncccn2)CC1 | 104 | -17 | 1 | -9 | 0 | 0
NC(=O)CN1C(=O)C(=O)N(Cc2ccccc2)C1=O | 96 | 10 | 3 | 42 | 1 | 0
CC1CCN(CCOCCOc2ccccc2-c2ccccc2)CC1 | 101 | 4 | 3 | 14 | 1 | nt
C/C(=C\C(=O)OCC(=O)NCc1ccccc1)C(=O)OCC(=O)NCc1ccccc1 | 76* | -2 | 15 | 22 | 80* | nt

Screening data (PubChem BioAssay)
